Source: PubChem BioAssay AID686978 (National Center for Advancing Translational Sciences (NCATS), 2013)
In all, about 420,000 compounds went through this assay and about 64,000 (15%) were called active. Another 27% or so got no clear call; they are omitted. Not all results are given here. Values without a mark were called inactive. Calls follow the shape of the dose curve; as a rule, active = well fitted inhibition curve with a large enough effect; inconclusive = small, poorly fitted or top-dose-only effect; inactive = flat fitted curve, though single readings scatter.

test: qHTS for Inhibitors of human tyrosyl-DNA phosphodiesterase 1 (TDP1): qHTS in cells in absence of CPT; details: DT40 Tdp1-/- hTDP1 cells, no CPT, ATP luminescence, 48 h; activity change, negative = growth inhibition: at 46.2 µM (top of the series); also: nearly all actives have a fitted effect of over 55% in size
Source text: Human tyrosyl-DNA phosphodiesterase 1 (TDP1) is a novel repair gene, and we propose to use it as a new target for anticancer drug development. TDP1 is not an essential protein, but under treatment with topoisomerase I poison (camptothecin: CPT), TDP1 works as a critical factor for cell survival. To directly identify novel TDP1 inhibitors active in a cellular environment, we have knocked-out the Tdp1 gene in chicken DT40 cells (Tdp1-/-) and generated a complemented counterpart cells that contains a stable transfection of the human TDP1 gene (Tdp1-/-;hTDP1 cells). For the primary screen, Tdp1-/-;hTDP1 cells will be exposed to small molecules in the presence or absence of CPT, and their growth kinetics will be evaluated after 48 hours by measuring ATP activity. […] The hit compounds will then be evaluated in the presence or absence of CPT using Tdp1-/- cells. […] In tertiary assays, biochemical gel-based assays will be used to assess whether the hit compounds specifically target TDP1.
To this end, we have screened this cell line against the MLSMR in two primary screens. In one screen we add CPT and in the other we screen in the absence of CPT; this AID represents the screen where CPT was absent.
NIH Chemical Genomics Center [NCGC]
NIH Molecular Libraries Probe Centers Network [MLPCN]
Assay Submitter (PI): Yves Pommier, NCI
DT40-hTDP1 cells without 20 nM Camptothecin (add 20 microL of DMSO in 1 L of cell culture medium) were dispensed at 400 cells/5microL/well in tissue culture treated 1536-well white wall/solid bottom assay plates (Greiner Bio-One North America, NC, U.S.A.) using a Multidrop Combi 8 channel dispenser (Thermo Fisher, Waltham, MA, USA). 23 nL compounds and controls were transferred using the pin tool (Kalypsys, San Diego, CA, USA) to the assay plates. The assay plates were then incubated at 37 masculineC for a minimum 48 hr. Three microL of Cell Titer Glo solution was added to the plates and incubated at RT in dark for 30 min. Luminescence was read using ViewLux (Perkin Elmer) with 1 sec exposure slow speed, high gain and 2x binning.
% is scaled to controls: 0 for no effect and ±100 for the full control effect; potency is read from the fitted curve at half-maximal effect.

| Compound | activity change, negative = growth inhibition [%] | Potency |
| --- | --- | --- |
| Cc1nonc1NC(=O)c1ccccc1Br | -11.8 |  |
| CC(=O)/C(=N\Nc1ccc(Cl)cc1Cl)Sc1cccc2cccnc12 |  | 4.11 µM (active) |
| CCN(CC)CCNC(=O)CN1N=C(c2ccc(OC)cc2)CCC1=O | -5.02 |  |
| CC[C@H](C)[C@@H](C(=O)N1CCNCC1)n1cc([C@@H](N)Cc2ccc(O)cc2)nn1 | -10.6 |  |
| CC(C)CCNc1nc(N2CCCC2)c2c(c1C#N)CCN(C)C2 |  | 23.1 µM (active) |
| CCCN(CCC)C(=S)Nc1cc(C(=O)OC)ccc1C(=O)OC |  | 18.4 µM (active) |
| COc1cccc(C(=O)NC2(C(F)(F)F)C(=O)Nc3c2c(=O)[nH]c(=O)n3-c2ccc(C)cc2)c1 (configuration not stated) |  | 23.1 µM (active) |
| CN(Cc1ccccc1)Cc1ccccc1F | -26.3 |  |
| O=C(O)c1cc(S(=O)(=O)N2CCCCCC2)c(Cl)cc1Cl | -12.2 |  |
| COCCn1c(CN(Cc2ccccc2)Cc2ccccc2)nc2c1c(=O)n(C)c(=O)n2C |  | 25.9 µM (active) |
| O=C(O)c1cccc(N=NN2CCCCCC2)c1 | -0.0872 |  |
| O=C(Nc1nnc(SCc2ccc(Cl)cc2Cl)s1)C1COc2ccccc2O1 (configuration not stated) | -6.33 |  |
| Cc1ccccc1N1CCN(CCCN2C(=O)C3CCCCN3C2=O)CC1 (configuration not stated) | -19.9 |  |
| Cc1cc(C(=O)N/N=C/c2ccc(N3CCOCC3)cc2)c(C)o1 | -28.1 |  |
| N=c1c2c(-c3ccccc3)c(-c3ccccc3)n(Cc3ccccc3)c2ncn1CCCO |  | 18.4 µM (active) |
| CC1CCc2sc(C(=O)NCC(c3ccco3)N3CCCCC3)cc2C1 (configuration not stated) |  | 10.3 µM (active) |
| O=C1CCCc2c1[nH]c1ccc(Br)cc21 | -12.7 |  |
| CN(C(=O)c1ccno1)c1nnc(-c2cccnc2)s1 | -0.876 |  |
| CCOc1ccc(S(=O)(=O)NCCCn2ccnc2)cc1NC(C)=O | -20.8 |  |
| CCCOC(=O)c1cc2ccccc2oc1=O | -15.6 |  |
| CC(C)CCNC(=O)CSc1nc2ccccc2nc1Cc1ccc(Cl)cc1 | 2.89 |  |
| CC(=O)c1ccc(S(=O)(=O)NCCC(=O)N2CCN(c3ccccn3)CC2)cc1 | -23.6 |  |

| Compound | activity change, negative = growth inhibition [%] | Potency |
| --- | --- | --- |
| Cc1noc(C)c1C(=O)OC(C)C(=O)Nc1ccc2c(c1)OCO2 (configuration not stated) | -20.5 |  |
| CCOc1ccc(CCNC(=O)c2ccc3c(c2)sc2nc(-c4ccc(F)cc4)cn23)cc1OCC |  | 5.8 µM (active) |
| CCc1noc(C)c1C(=O)N1CCN(S(=O)(=O)c2cccc(C(F)(F)F)c2)CC1 | -1.34 |  |
| C/C=N/N(c1ccccc1)c1ccccc1 | 0.354 |  |
| Cn1c2c(c(=O)n(C)c1=O)[C@@H]1c3c(ccc4ccccc34)OC[C@@H]1CO2 | 10.5 |  |
| CCc1ccc(Oc2coc3cc(O)ccc3c2=O)cc1 | -1.36 |  |
| Cc1cnc(C)c(-c2cc(F)c3c(c2)CC(CNC(=O)c2cccc(Cn4cccn4)c2)O3)n1 (configuration not stated) | -26.2 |  |
| Cc1ccc(C)c2c1cc(C)c1nnc(SCC(=O)Nc3cccc(C(=O)O)c3)n12 | 16 |  |
| CCc1ccc(C(=O)COC(=O)c2ccco2)cc1 | 13.7 |  |
| Cc1ccc(N=Cc2c(O)cc(C)oc2=O)c(C)c1 | -7.95 |  |
| COc1ccccc1N1CCN(C(=O)Cn2nnc(-c3cccs3)n2)CC1 | -19.7 |  |
| NC1=CC(=O)C(=O)c2cccnc21 |  | 3.66 µM (active) |
| CCCCN(CC)CCCNC(=O)c1ccc(CSc2nc3ccncc3[nH]2)cc1 | -13.3 |  |
| Cc1ccc(SCCC(=O)NCc2ccccn2)cc1 | 4.23 |  |
| O=[N+]([O-])c1cc([N+](=O)[O-])c(Oc2cc(F)cc(F)c2F)cc1NN1CCCCC1 | -23.3 |  |
| Cn1cccc1C1(C(F)(F)F)NCCNC1=O (configuration not stated) | 2.55 |  |
| COc1cc(N=Cc2c(O)c3ccccc3oc2=O)c(OC)cc1Cl | -26.2 |  |
| CCCCn1c(SCC(=O)N2CCC(C(=O)OCC)CC2)nc2cc(S(N)(=O)=O)ccc21 | -11.5 |  |
| CCOC(=O)CN1CC23C=CC(O2)C(C(=O)Nc2ccc(F)cc2)C3C1=O (configuration not stated) | 3.97 |  |
| CC1=NOC(=O)/C1=C\c1ccccc1 | -19.8 |  |
| CSCC[C@H](NC(=O)N1CCn2c1nc1ccccc12)C(=O)NCc1ccc2c(c1)OCO2 | -8.33 |  |
| CCn1cc(NC(=O)Nc2ccc(OC)c(OC)c2)c(C(N)=O)n1 | -6.75 |  |

| Compound | activity change, negative = growth inhibition [%] | Potency |
| --- | --- | --- |
| CSc1ccccc1NC(=O)CCS(=O)(=O)c1nc(-c2cccs2)cc(C(F)(F)F)n1 |  | 11.6 µM (active) |
| CCOc1ccc(NC(=O)CC2C(=O)N(c3cccc(OC)c3)C(=O)N2C2CCCCC2)cc1 (configuration not stated) | -25.8 |  |
| CCCCCc1c(-c2cccc(Br)c2)ncn1CCc1ccccc1OC |  | 18.4 µM (active) |
| COc1ccccc1-n1c(SCC(=O)O)nc2sc3c(c2c1=O)CCC3 | 13.9 |  |
| CCN(CC)c1ccc(NC(=O)C2CCC(CNc3c(N4CCCC4)c(=O)c3=O)CC2)c(C)c1 (configuration not stated) |  | 14.6 µM (active) |
| Cc1c(CC(=O)NCCCCCC(=O)O)c(=O)oc2cc3occ(-c4ccccc4)c3cc12 | -18.2 |  |
| COc1ccc(CCNc2nc(-c3ccc(Cl)cc3)cc(C(F)(F)F)n2)cc1OC |  | 25.9 µM (active) |
| Cn1c(SCC(=O)Nc2ccc(Br)cc2F)nnc1-c1ccco1 | 6.11 |  |
| Cc1nc2cnc(N3CCN(C)CC3)nc2n(C[C@H]2CCCO2)c1=O | 13.7 |  |
| O=C(OCc1cc2ccccc2[nH]c1=O)c1cccnc1 | -6.84 |  |
| CCOc1cc(C(=S)N2CCOCC2)ccc1OS(=O)(=O)c1ccc(Br)cc1 |  | 20.6 µM (active) |
| Nc1ccn(CC(=O)N2CCN(c3ccccn3)CC2)c(=O)n1 | -6.28 |  |
| O=C(NC1CC(=O)N(c2ccc(Cl)cc2)C1)C1CCCC1 (configuration not stated) | -17.6 |  |
| O=C(CSc1nc(C2CC2)nc2ccccc12)Nc1ccc2c(c1)OCCO2 |  | 20.6 µM (active) |
| Cc1cc(OC(C)C(=O)Nc2sc3c(c2C(N)=O)CCCC3)ccc1Cl (configuration not stated) | -23.9 |  |
| Cc1nnc(NC(=O)Cn2c(=O)sc3ccccc32)s1 | -4.38 |  |
| COCCCNC(=O)C1CC(=O)N(CCc2ccccc2)C1 (configuration not stated) | -0.222 |  |
| COC(=O)C1=C(C)NC(=O)CC1c1ccccc1OC (configuration not stated) | -10.2 |  |
| Cc1ccc2nc(COc3cccc(NC(=O)c4ccccc4Cl)c3)cc(=O)n2c1 | -18.2 |  |
| CN(C)CCN(C(=O)C1=COCCO1)c1nc2ccc(Cl)cc2s1 | -15.7 |  |
| CCSc1ccccc1C(=O)Nc1ccc2c(c1)OCO2 | -6.47 |  |
| COc1ccc(CCNC2=C(Cl)C(=O)N(Cc3ccccc3)C2=O)cc1OC |  | 20.6 µM (active) |

| Compound | activity change, negative = growth inhibition [%] | Potency |
| --- | --- | --- |
| O=C(O)/C=C/C(=O)Nc1ccc(F)cc1F | -1.78 |  |
| Cc1cc(C)n(Cc2cnc(N3CCOCC3)s2)n1 | 32.3 |  |
| COC(=O)c1ccc2c(=O)n(CCN3CCOCC3)c(SCC(=O)Nc3cccc(OC)c3)nc2c1 | 0.614 |  |
| Oc1ccc(-n2nnnc2SCc2c(F)cccc2Cl)cc1 | 0.835 |  |
| O=C1OCCOC2CCCc3oc(-c4ccccc4)c1c32 (configuration not stated) | -25 |  |
| COCOCCn1cc(CN2CCS(=O)(=O)N(Cc3ccc(-c4ccc(OC)cc4)cc3)C(CC(C)C)C2=O)nn1 (configuration not stated) |  | 10.3 µM (active) |
| Cc1ccc(CC2CC(=O)N(c3ccc4c(c3)OCCO4)C2=O)cc1 (configuration not stated) | -5.08 |  |
| CC(=O)c1cccc(NC(=O)COc2ccc(S(=O)(=O)N3CCOCC3)cc2)c1 | -7.65 |  |
| Cc1nc2ccc(S(=O)(=O)NC(C(=O)N3CCCCCC3)C(C)C)cc2s1 (configuration not stated) | -16.1 |  |
| O=C(Cn1c(=O)sc2ccccc21)Nc1ccc2c(c1)OCCO2 | -13.3 |  |
| CN(Cc1ccco1)S(=O)(=O)c1nnc(NC(=O)c2ccccc2)s1 | 15.1 |  |
| O=C(c1ccc(F)cc1)C1CCN(CCCCc2ccccc2)CC1 |  | 26.6 µM (active) |
| CCOC(=O)N1CCC(Nc2c(NCCCN3CCN(CC)CC3)c(=O)c2=O)CC1 | -10.5 |  |
| O=C(NC1CC2CCCC(C1)N2C(=O)N1CCCCC1)C1CCCCC1 (configuration not stated) | -8.22 |  |
| CCCOc1ccc(N/C=C/C(=O)C(C)(C)C)cc1 | -17.9 |  |
| Cc1cccc(NC(=O)c2ccc3nsnc3c2)c1C | -27.4 |  |
| O=C(OCc1cc(Cl)ccc1OC(F)F)c1cccnc1 | -12.6 |  |
| CCOC(=O)CSc1nc(C)cc2c1C(=O)OC2 | 9.81 |  |
| COc1ccc(CCNS(=O)(=O)c2cc3c(cc2C)NC(=O)CO3)cc1OC | -7.25 |  |
| CC(=O)N/N=C/c1cc2c(cc1[N+](=O)[O-])OCO2 | -10.1 |  |
| Cc1ccc(S(=O)(=O)n2cccc2CO)cc1 | -3.56 |  |
| CC1Oc2ccccc2N(Cc2cccnc2)C1=O (configuration not stated) | -1.68 |  |

| Compound | activity change, negative = growth inhibition [%] | Potency |
| --- | --- | --- |
| CCOC(=O)c1c(-c2cccc(C)c2)csc1NC(=O)c1c(-c2ccccc2)noc1C |  | 23.1 µM (active) |
| Cc1cc(C)cc(OCC(=O)Nc2ccc(S(=O)(=O)Nc3ccccn3)cc2)c1 | -19.5 |  |
| CC1CCCN(C(=O)c2cc(-c3ccco3)nc3ccccc23)C1 (configuration not stated) | -13.8 |  |
| COc1ccc(CNC(=O)C[C@H]2C[C@H](C(=O)N3CCOCC3)[C@@]3(CCC4CCCC4)c4[nH]c5ccc(Cl)cc5c4CCN3C2=O)cc1OC |  | 18.4 µM (active) |
| O=C(COC(=O)c1ccc(NS(=O)(=O)c2cccs2)cc1O)Nc1ccc(F)cc1 | -12.5 |  |
| O=C(Cc1ccc(Cl)cc1)NC1CCS(=O)(=O)C1 (configuration not stated) | 12.7 |  |
| CC1C(=O)C(C)C(c2ccc(O)cc2)NC1c1ccc(O)cc1 (configuration not stated) | -8.1 |  |
| COc1ccc(NC(=O)COC(=O)C2COc3ccccc3O2)cc1 (configuration not stated) | 13.6 |  |
| COc1ccc(-c2cc(C(=O)NCCCN3CCOCC3)no2)cc1 | -21.3 |  |
| CCOc1ccc(NC(=O)c2ccc(NC(=O)COC(=O)c3ccc(NC(=O)CC#N)cc3)cc2)cc1 | -0.473 |  |
| CCN(CC)S(=O)(=O)c1ccc(N2CCOCC2)c(NC(=O)c2ccc(=O)n(C)n2)c1 | 2.16 |  |
| CCCCCOC(=O)c1ccc(N2C(=O)C3C4C=CC(C4)C3C2=O)cc1 (configuration not stated) | -27.6 |  |
| O=C(C1CCCO1)N1CCN(C(=S)Nc2cccc(Cl)c2)CC1 (configuration not stated) | -22.5 |  |
| CCOc1ccc2cc(C#N)c(SCC(=O)OC)nc2c1 | -16.1 |  |
| COC(=O)c1ccc(-n2cnc3ccccc32)nc1 | 0.376 |  |
| O=C(COc1cccc(Cl)c1)NCc1ccccc1 | -10.2 |  |
| Cc1ccc(Cc2cncc(O)c2)cc1S(=O)(=O)O | -0.5 |  |
| CCNC(=O)COC(=O)CCNC(=O)c1cccc(C)c1 | -4.54 |  |
| Cc1cc(-c2ccc(S(=O)(=O)N3CCN(c4cccc(C(F)(F)F)c4)CC3)s2)on1 | -7.52 |  |
